Hits are enriched below; roughly 18% of the tested compounds scored in any of these assays.
RORgamma inh – inhibitors of mouse ROR gamma transcriptional activity | Potency, µM (top dose mostly 53.6 µM), without a hit: at the top dose activity change, negative = inhibition, actives largely listed as inhibitors | hit rate 5.4% among 310,000 | Drosophila S2 Gal4-RORgamma UAS-luciferase reporter, 20 h; further: potency means the concentration at half of the fitted maximal effect; nearly all actives have a fitted effect of over 60% in size
Target sequence (P51450 whole entry, looked up, the tested form may be a part): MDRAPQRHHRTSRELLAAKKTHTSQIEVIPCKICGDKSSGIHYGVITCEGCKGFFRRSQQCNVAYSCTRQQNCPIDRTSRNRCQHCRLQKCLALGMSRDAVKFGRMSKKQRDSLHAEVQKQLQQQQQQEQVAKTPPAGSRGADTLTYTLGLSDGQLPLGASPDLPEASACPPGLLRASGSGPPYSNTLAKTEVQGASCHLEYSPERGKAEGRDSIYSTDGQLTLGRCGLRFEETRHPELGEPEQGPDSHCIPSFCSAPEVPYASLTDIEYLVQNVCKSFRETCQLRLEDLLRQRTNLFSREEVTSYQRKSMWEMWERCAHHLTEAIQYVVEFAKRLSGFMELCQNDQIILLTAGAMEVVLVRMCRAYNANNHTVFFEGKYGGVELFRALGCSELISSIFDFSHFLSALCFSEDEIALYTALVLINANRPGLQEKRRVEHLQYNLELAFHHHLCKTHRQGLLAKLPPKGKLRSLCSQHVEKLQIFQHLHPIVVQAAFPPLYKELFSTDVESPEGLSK
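A Gal4/UAS one-hybrid system in insect cells: metallothionein-promoter Gal4–ROR gamma fusion plus Photinus luciferase reporter. Copper sulfate 700 uM final, 20 hr ambient incubation, luminescent detection after 10 min with reagent.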
TDP1 cell CPT – growth inhibition of DT40 Tdp1-/-;hTDP1 cells with camptothecin (screen for TDP1 inhibitors); Potency, µM (top dose mostly 46.2 µM), without a hit: top-dose activity change, negative = growth inhibition, usual class: inhibitors; chicken DT40 Tdp1-/-;hTDP1 cells + 20 nM CPT, ATP luminescence, 48 h; hit rate 12% among 420,000; AID 686979; further: potency means the concentration at half of the fitted maximal effect; nearly all actives have a fitted effect of over 55% in size
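Cell growth measured by CellTiter-Glo luminescence after a minimum 48 h, 37 C compound exposure with 20 nM CPT in Tdp1-knockout DT40 cells stably expressing hTDP1, seeded 400/well; qHTS titration format.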
IL-1B inflam inh – inflammasome signaling inhibition, IL-1 beta readout; THP-1 LPS/ATP IL-1B secretion, AlphaLISA, 16 h; stronger effect = lower value; activity change, % at 57.5 µM; hit rate 4.7% among 360,000; in the data active means activity change below about -50%; inconclusive means mostly about -30% to -49%
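THP-1 cells pretreated 1 hr with compounds (up to 57.5 uM final), then stimulated with LPS (250 ng/mL final) plus ATP (1.25 mM final); secreted IL-1B measured by AlphaLISA after 16 hr, decreased signal indicating inhibition.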
TDP1 cell noCPT – qHTS for Inhibitors of human tyrosyl-DNA phosphodiesterase 1 (TDP1): qHTS in cells in absence of CPT; DT40 Tdp1-/- hTDP1 cells, no CPT, ATP luminescence, 48 h; Potency, µM (doses to about 46.2 µM), without a hit: at the highest dose activity change, negative = growth inhibition, most hits filed as inhibitors; hit rate 15% among 420,000; AID 686978, 2013; further: potency means the concentration at half of the fitted maximal effect; nearly all actives have a fitted effect of over 55% in size
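Growth kinetics read by CellTiter-Glo luminescence after ≥48 hr at 37 °C. Cells: DT40 Tdp1-/- stably carrying human TDP1, 400 per well, compound exposure in the absence of CPT (DMSO vehicle).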
Gal4-VP16 FLuc – counter-screen for ROR gamma inhibitors: Gal4-VP16 reporter | Drosophila S2 Gal4-VP16 UAS-luciferase, luminescence, 20 h | Potency, µM (highest dose often 53.6 µM), for the others: top-dose activity, negative = inhibition, usual class: inhibitors | hit rate 3.5% among 310,000 | AID 2546;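 further: Gal4-VP16 expression switched on by copper sulfate through the metallothionein promoter; potency means the concentration at half of the fitted maximal effect; nearly all actives have a fitted effect of over 50% in size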
LDHA block – LDHA (human) enzyme inhibition | AID 1347041 | purified LDHA, NADH/diaphorase-resazurin fluorescence; stronger effect = lower value | activity change, % (values are at about 110 or 230 µM) | P00338 | hit rate 0.15% among 480,000; in the data active means activity change below about -30%; inconclusive means mostly about -25% to -30%;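 further: plate controls were DMSO wells for no effect and wells without enzyme for full effect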
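LDH5 2 nM; NADH 0.06 mM, pyruvate 0.2 mM; 200 mM Tris pH 7.4, EDTA, Tween-20; 5 min RT. Detection: diaphorase 0.133 mg/mL + resazurin 37 µM, fluorescence ex540/em590 at 0 and 20 min; normalized to enzyme-free and DMSO wells.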
* marks the source's active call; other numbers are inactive results; i = inactive; ? = inconclusive; . = no result given; [ ] = another dose, or the depositor's remark. Unless noted, the call rests on the fitted dose curve; in most records, active means well fitted curve in the direction sought with a large enough effect; inconclusive means small, poorly fitted or top-dose-only effect, or another doubt; inactive means no such curve, though single readings can be large; an effect the other way counts as inactive or inconclusive. Unless noted, on the % scale 0 is the no-effect control and ±100 the full control effect.

SMILES	RORgamma inh	TDP1 cell CPT	IL-1B inflam inh	TDP1 cell noCPT	Gal4-VP16 FLuc	LDHA block
Cc1cccc(N=Nc2c(C)nn(-c3ccccc3)c2N)c1C	2.5µM*	?	0	?	?	1
CC(/C=N\NC(=O)Cn1cncn1)=C/c1ccc(C(C)C)cc1	11%	6%	19	-5%	4%	-1
Cc1cc(C)c2c(n1)nn1c(NCCCn3ccnc3)cc(C)nc21	-23%	.	.	.	1%	.
O=C1c2cccc3cccc(c23)C(=O)N1CCN1CCN(CC(O)COc2ccccc2)CC1 (stereo unspecified)	-34%	-14%	2	-29%	-30%	-4
CCOC(=O)c1c(NC(=O)c2ccco2)sc(C(=O)N2CCCC2)c1C	-17%	?	-13	?	-1%	-9
C=CCS/C(N)=N\N=C\c1c(O)ccc2ccccc12	0.5µM*	?	0	?	3.2µM*	0
CC1CCC(NC(=O)COc2ccc(C(=O)c3ccccc3)cc2)CC1 (stereo unspecified)	?	?	-65*	10µM*	?	1
COc1cc(CCCN2C(=S)NC[C@H]2Cc2ccc(O)cc2)cc(OC)c1OC	33%	?	2	15µM*	-9%	-7
CCN(c1ccccc1C)S(=O)(=O)c1nnc(NC(=O)c2ccccc2C)s1	.	?	.	18µM*	.	3
COc1cc(N=c2c([N+](=O)[O-])nn(-c3ccc4c(c3)OCCO4)n2O)cc(OC)c1	15%	1.5µM*	-22	1.6µM*	-18%	3
COc1ccc(COc2ccc(C#N)cc2)c(Br)c1OC	.	.	.	.	.	10
COc1ccc(NS(=O)(=O)c2ccc3oc(SC(C)C(N)=O)nc3c2)cc1 (stereo unspecified)	?	16µM*	-12	12µM*	?	-7
CCN(Cc1cc(=O)[nH]c2c(C)cc(C)cc12)C(=O)Nc1cc(C)ccc1OC	.	.	.	.	.	16
Nc1nnc(SCC(=O)Nc2ccc(N3CCOCC3)c(Cl)c2)s1	?	18µM*	i	12µM*	?	-6
CCc1ccc(-c2c(C)sc(NC(C)=O)c2C(N)=O)cc1	21%	?	?	23µM*	1%	-3
O=C(Nc1ccc(N2CCOCC2)c(Cl)c1)c1cccnc1Cl	?	8%	-6	-26%	4%	-8
CCCCCCC(C)NCc1cccc2ccccc12 (stereo unspecified)	.	.	.	.	.	3
Cc1cnc2c(S(=O)(=O)NC(C)CN3CCOCC3)cccc2c1 (stereo unspecified)	.	.	.	.	.	-1
COc1ccc(CCNC(=O)c2cc(COc3c(F)cccc3F)on2)c(OC)c1	17%	?	-13	?	24%	3
Cc1ccc(S(=O)(=O)N2CCCCC2)cc1NC(=O)c1nn(C(C)C)c(=O)c2ccccc12	.	.	.	.	.	-1
CCOC(=O)c1c(C)n(-c2ccccc2)c2ccc(OC(=O)c3c(F)cccc3F)cc12	.	-9%	.	-7%	.	-3
Cc1ccc(S(=O)(=O)N2C[C@@H]3CCCC[C@@H]3[C@@H](C)[C@H]2CC(=O)c2ccccc2)cc1	.	15µM*	7	13µM*	.	0
CCc1cccc(CC)c1NC(=O)CCCSc1nc2ccccc2s1	?	?	0	?	-11%	1
CN1OC[C@@H]2CN(Cc3ccccc3)[C@H](c3cccc(Oc4ccccc4)c3)C[C@@H]21	.	26µM*	-9	23µM*	.	3
Cc1ccc(-c2noc(CCC(=O)Nc3cccc(C#N)c3)n2)cc1	?	?	-5	18µM*	?	1
SMILES	RORgamma inh	TDP1 cell CPT	IL-1B inflam inh	TDP1 cell noCPT	Gal4-VP16 FLuc	LDHA block
COc1ccc2c(c1)c1c(c(=O)n(-c3cccc(C)c3)c(=O)n1CC(=O)N1CCCC1)n2C	.	?	.	?	.	-3
Cc1c(C(=O)N(Cc2ccc(N(C)C)cc2)CC2CCCO2)oc2ccc(Cl)cc12 (stereo unspecified)	.	16µM*	.	21µM*	.	0
Cc1ccc2c(C)c(C(=O)Nc3cccc4cccnc34)oc2c1	.	.	.	.	.	10
CCN(c1ccccc1)S(=O)(=O)c1ccc(OC)c(NC(=O)C2=NN(c3ccccc3)C(=O)CC2)c1	.	-18%	42	-27%	.	1
CCOC(=O)c1nnc(-c2ccccc2)nc1Oc1ccccc1Cl	4.5µM*	-27%	-15	?	5µM*	-4
NC(=O)c1oc2ccccc2c1NC(=O)c1ccc([N+](=O)[O-])o1	?	0.73µM*	-91*	0.58µM*	?	-1
O=C(CCC(=O)N/N=C/c1ccc(Br)s1)NCc1ccccc1	-6%	?	-7	?	-9%	-3
CCc1ccccc1Nc1nc(N)nc(CSCC(=O)Nc2ccc(C)c(C)c2)n1	29%	0%	-9	?	1%	7
Cc1ccc(C2CCCN2S(=O)(=O)c2ccc(C(C)(C)C)cc2)cc1 (stereo unspecified)	.	.	.	.	.	6
CC(C)(C)OC(=O)NCCCC[C@H](NC(=O)c1nc[nH]c1C(=O)NCc1ccc(CNC(=O)OC(C)(C)C)cc1)C(=O)OC(C)(C)C	?	?	-17	16µM*	2%	4
N#Cc1cccnc1NCCCNc1ncccc1C#N	.	.	.	.	.	0
Cc1ccc(C)c(Cn2c(SCC(=O)N(C)Cc3ccccc3)nc3ccccc32)c1	.	26µM*	.	26µM*	.	-3
CCCCN(CCCC)C1=Nc2ccccc2N/C1=C(/C#N)C(=O)OCC	-26%	21µM*	-7	21µM*	-28%	17
O=C(Cc1c[nH]c2ccccc12)Nc1ccc2ccccc2c1	.	.	.	.	.	0
COc1ccc(CNCC(O)(c2ccccc2)c2ccc(F)cc2)cc1OC (stereo unspecified)	42%	?	-88*	15µM*	?	-7
Nc1ccc(Sc2ccc(Cl)cc2)cc1	.	.	.	.	.	5
CCc1c(C)sc(NC(=O)C2CCCC2)c1C#N	.	.	.	.	.	5
Cn1cccc1/C=C(\C#N)C(N)=S	-15%	1%	24	1%	3%	-1
